Assay results published in PubChem BioAssay.
Active and inactive are the calls of the source. Unless noted, how the calls were made is not given here.

How the values were obtained:
[1] = tested on: Wnt5a (protein binding on small-molecule microarray); test: small molecules binding Wnt5a protein – biophysical, small-molecule microarray, 635/667 nm fluorescence, primary screen (AID 1142); conditions: 635 nm fluorescence, higher = more signal;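 further: fluorescence read at 667 nm with signal to noise per printed feature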
[2] = ATP-based viability of Huh7 replicon cells – cell-based, CellTiter-Glo luminescence, basal, 48 h, cytotoxicity control for HCV replication inhibitor project, primary screen (AID 1143); conditions: higher = more signal, called active from +8 up or from −8 down;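 further: Huh7 hepatoma cells carrying a hepatitis C replication reporter with no stimulus; test concentration not given here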
[3] = Pseudomonas biofilm growth suppression – PAO1 strain, BacTiter-Glo luminescence, LB-PBS, primary screen (AID 1144); conditions: P. aeruginosa PAO1 biofilm, 12 h, higher = more signal
[4] = basal CRE-LacZ reporter activity in PC12 – cell-based, unstimulated, primary screen (AID 1145); conditions: no forskolin, luminescence, 4.5 h, higher = more signal, called active from +8 up or from −8 down
[5] = forskolin-driven CRE-LacZ activity in PC12 – cell-based, CRE-LacZ reporter, forskolin-stimulated, primary screen (AID 1146); conditions: luminescence, 4.5 h, higher = more signal, called active from +8 up or from −8 down;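 further: PC12 cells with 6xCRE LacZ reporter stimulated by forskolin 10 µM; beta-galactosidase reporter signal reflecting CREB driven transcription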
[6] = biological target: Streptavidin (Streptomyces avidinii) (UniProt P22629); test: compounds binding control protein streptavidin – biophysical, small-molecule microarray, 635/667 nm fluorescence, artefact control for SMM compound annotation, primary screen (AID 1147); conditions: higher = more signal;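 further: signal reflects streptavidin binding to arrayed compounds as a control protein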
Streptavidin (Streptomyces avidinii), sequence (P22629 whole entry, looked up): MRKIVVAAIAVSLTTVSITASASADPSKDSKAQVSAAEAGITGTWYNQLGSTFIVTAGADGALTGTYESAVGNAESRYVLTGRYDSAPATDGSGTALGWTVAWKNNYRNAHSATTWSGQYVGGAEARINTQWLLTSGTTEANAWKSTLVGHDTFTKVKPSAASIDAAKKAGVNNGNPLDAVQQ

[7] = probe aInhba binding on compound microarray – biochemical, small-molecule microarray, 635/667 nm fluorescence, primary screen (AID 1148); conditions: higher = more signal;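 further: score merges 667nm spot fluorescence with signal-to-noise for antibody binding to printed compounds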
Torsin-1A (Homo sapiens) [8] = biological target: Torsin-1A (Homo sapiens) (UniProt O14656); test: TOR1A wild-type binding on microarray – cell lysate, small-molecule microarray, lysate, 635/667 nm, primary screen (AID 1149); conditions: COS7 hTOR1A-WT lysate, 635 nm fluorescence, higher = more signal
Torsin-1A (Homo sapiens), sequence (O14656 whole entry, looked up): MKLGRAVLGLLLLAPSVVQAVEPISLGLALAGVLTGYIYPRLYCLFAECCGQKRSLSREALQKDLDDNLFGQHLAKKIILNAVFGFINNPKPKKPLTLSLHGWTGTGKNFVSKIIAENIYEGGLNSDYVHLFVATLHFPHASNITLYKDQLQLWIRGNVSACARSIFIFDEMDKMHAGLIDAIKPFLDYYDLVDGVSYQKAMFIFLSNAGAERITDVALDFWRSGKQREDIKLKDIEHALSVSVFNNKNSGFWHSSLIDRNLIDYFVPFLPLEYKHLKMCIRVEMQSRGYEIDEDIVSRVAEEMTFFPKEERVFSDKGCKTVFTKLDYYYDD

Torsin-1A (Homo sapiens) [9] = biological target: Torsin-1A (Homo sapiens) (UniProt O14656); test: torsin A mutant lysate binding on microarrays – cell lysate, small-molecule microarray, COS7 lysate, 635/667 nm fluorescence, primary screen (AID 1150); conditions: COS7 hTOR1A mutant lysate, 635 nm fluorescence, higher = more signal;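 further: score pools 667 nm emission and signal to noise measuring lysate protein binding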
[10] = tested on: Sonic hedgehog protein (Shh); test: Sonic hedgehog microarray binding compounds – biochemical, small-molecule microarray, 635/667 nm fluorescence, primary screen (AID 1151); conditions: 635 nm fluorescence, higher = more signal;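 further: Shh protein binding to compounds spotted on small-molecule microarray slides; score combines spot fluorescence intensity with signal-to-noise across triplicate slides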
[11] = optical density shifts of acrAB sulA E. coli – strain DRC41, OD650, 48 h, E. coli filamentation inducer project, primary screen (AID 1152); conditions: higher = more signal, called active from +8 up or from −8 down;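 further: E. coli MC1000 strain DRC41 lacking acrAB efflux pump and sulA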
[12] = probe aLefty1 binding on compound microarray – biochemical, small-molecule microarray, 635/667 nm fluorescence, primary screen (AID 1153); conditions: higher = more signal;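 further: score merges spot fluorescence with signal-to-noise ratio from the scanned slide images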
[13] = plasmodial surface anion channel blockers, osmotic lysis – cell-based, P. falciparum Indochina, OD700, 1 h, primary screen (AID 1154); conditions: P. falciparum Indochina infected RBC osmotic lysis, higher = more signal, called active from +8 up or from −8 down
[14] = plasmodial surface anion channel blockers, osmotic lysis – cell-based, P. falciparum Indochina, OD700, 2 h, primary screen (AID 1155);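 further: lysis reports solute entry through the parasite surface anion channel PSAC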; conditions: P. falciparum Indochina infected erythrocytes, higher = more signal, called active from +8 up or from −8 down
[15] = changes in parasitized red cell lysis, either direction – P. falciparum Indochina, OD700, 3 h, PSAC antagonist project, primary screen (AID 1156); conditions: P. falciparum-infected erythrocytes, osmotic lysis, higher = more signal, called active from +8 up or from −8 down
[16] = plasmodial surface anion channel blockers, osmotic lysis – cell-based, P. falciparum Indochina, OD700, 18 h, primary screen (AID 1157); conditions: P. falciparum Indochina infected erythrocytes, osmotic lysis OD700, 18 h; higher = more signal, called active from +8 up or from −8 down
[17] = S6 kinase pathway phospho-S6 level changes – cell-based, A549, cytoblot, luminescence, serum-stimulated, primary screen (AID 1158); conditions: 5 h, higher = more signal;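 further: serum-stimulated A549 lung adenocarcinoma cells; signal is phosphorylated S6 detected by cytoblot immunostaining with HRP secondary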
[18] = biological target: NADPH oxidase 2 (Homo sapiens) (UniProt P04839); test: compounds shifting NOX2 Amplex Red fluorescence – cell-based, HEK293-NOX2, PMA-stimulated, NOX inhibitor project, primary screen (AID 1159); conditions: 45 min, higher = more signal, called active from +8 up or from −8 down; further: test concentration not given here
NADPH oxidase 2 (Homo sapiens), sequence (P04839 whole entry, looked up): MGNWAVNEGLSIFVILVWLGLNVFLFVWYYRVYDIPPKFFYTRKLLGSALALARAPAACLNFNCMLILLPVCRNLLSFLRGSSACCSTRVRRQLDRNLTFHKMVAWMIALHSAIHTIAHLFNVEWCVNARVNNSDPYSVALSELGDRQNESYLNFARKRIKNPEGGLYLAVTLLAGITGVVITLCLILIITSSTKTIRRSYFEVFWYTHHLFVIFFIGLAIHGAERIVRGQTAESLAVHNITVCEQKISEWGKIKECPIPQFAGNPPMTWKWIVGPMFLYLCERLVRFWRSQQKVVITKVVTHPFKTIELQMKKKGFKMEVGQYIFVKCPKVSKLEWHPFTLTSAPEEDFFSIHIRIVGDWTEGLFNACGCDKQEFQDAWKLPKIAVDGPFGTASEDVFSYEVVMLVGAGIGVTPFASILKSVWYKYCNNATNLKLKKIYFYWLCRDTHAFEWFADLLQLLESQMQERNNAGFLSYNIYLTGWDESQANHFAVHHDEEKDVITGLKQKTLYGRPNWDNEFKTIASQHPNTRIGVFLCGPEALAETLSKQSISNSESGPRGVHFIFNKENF

[19] = biological target: NADPH oxidase 4 (Homo sapiens) (UniProt Q9NPH5); test: compounds shifting NOX4 Amplex Red fluorescence – cell-based, HEK293-NOX4, tetracycline-induced, NOX inhibitor project, primary screen (AID 1160); conditions: HEK293-NOX4, Amplex Red H2O2 fluorescence, 45 min; higher = more signal, called active from +8 up or from −8 down
NADPH oxidase 4 (Homo sapiens), sequence (Q9NPH5 whole entry, looked up): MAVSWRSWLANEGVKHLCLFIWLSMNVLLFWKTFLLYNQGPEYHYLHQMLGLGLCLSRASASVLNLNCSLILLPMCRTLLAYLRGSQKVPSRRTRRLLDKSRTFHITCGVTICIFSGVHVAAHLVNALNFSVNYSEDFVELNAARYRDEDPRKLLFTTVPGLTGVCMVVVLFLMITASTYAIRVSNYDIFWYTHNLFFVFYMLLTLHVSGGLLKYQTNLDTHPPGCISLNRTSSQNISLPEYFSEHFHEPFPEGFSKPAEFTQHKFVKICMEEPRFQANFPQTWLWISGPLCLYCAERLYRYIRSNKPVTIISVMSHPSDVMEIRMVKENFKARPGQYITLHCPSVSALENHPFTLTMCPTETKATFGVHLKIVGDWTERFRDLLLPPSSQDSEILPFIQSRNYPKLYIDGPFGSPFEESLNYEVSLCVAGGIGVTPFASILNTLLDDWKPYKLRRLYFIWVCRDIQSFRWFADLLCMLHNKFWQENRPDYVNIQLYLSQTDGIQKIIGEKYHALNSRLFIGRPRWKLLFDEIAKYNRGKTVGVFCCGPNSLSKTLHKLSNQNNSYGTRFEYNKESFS

[20] = biological target: NADPH oxidase 5 (Homo sapiens) (UniProt Q96PH1); test: compounds shifting NOX5 Amplex Red fluorescence – cell-based, HEK293-NOX5, NOX inhibitor project, primary screen (AID 1161); conditions: HEK293-NOX5, ionomycin, 45 min, higher = more signal
NADPH oxidase 5 (Homo sapiens), sequence (Q96PH1 whole entry, looked up): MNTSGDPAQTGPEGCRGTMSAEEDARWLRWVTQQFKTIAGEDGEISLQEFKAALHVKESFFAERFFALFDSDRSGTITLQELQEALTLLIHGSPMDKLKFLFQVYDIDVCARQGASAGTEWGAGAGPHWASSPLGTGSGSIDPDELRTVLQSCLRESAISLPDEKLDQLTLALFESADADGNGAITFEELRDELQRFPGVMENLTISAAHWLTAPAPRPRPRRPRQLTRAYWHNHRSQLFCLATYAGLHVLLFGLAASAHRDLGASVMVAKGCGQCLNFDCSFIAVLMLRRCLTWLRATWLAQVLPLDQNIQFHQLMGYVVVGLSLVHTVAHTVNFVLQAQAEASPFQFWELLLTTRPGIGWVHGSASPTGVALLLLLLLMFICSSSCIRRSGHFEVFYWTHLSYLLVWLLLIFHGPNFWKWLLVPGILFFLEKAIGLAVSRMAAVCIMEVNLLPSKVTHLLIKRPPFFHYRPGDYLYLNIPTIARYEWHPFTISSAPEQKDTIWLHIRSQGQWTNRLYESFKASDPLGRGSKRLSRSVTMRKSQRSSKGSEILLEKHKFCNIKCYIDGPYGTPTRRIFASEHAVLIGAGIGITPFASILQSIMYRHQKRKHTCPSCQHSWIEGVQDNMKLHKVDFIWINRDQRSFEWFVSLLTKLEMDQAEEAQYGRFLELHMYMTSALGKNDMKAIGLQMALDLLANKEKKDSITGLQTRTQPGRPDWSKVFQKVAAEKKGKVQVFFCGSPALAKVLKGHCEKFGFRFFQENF

Structure (SMILES): C[C@H]1NC(=O)[C@@]23C(=O)N[C@@H](Cc4ccccc4)C2[C@H](C)[C@@]2(C)O[C@H]2C3/C=C/C/C=C\CNC(=O)[C@H](Cc2ccccc2)NC1=O (stereo not given in full)
- composite z-score [1]: 0.0319
- z-score [2]: -0.945 (inactive)
- z-score [3]: -0.773 (inactive)
- z-score [4]: -0.508 (inactive)
- z-score [5]: -0.0421 (inactive)
- composite z-score [6]: -0.178
- composite z-score [7]: -0.0963
- composite z-score (Torsin-1A (Homo sapiens) [8]): -0.2
- composite z-score (Torsin-1A (Homo sapiens) [9]): 0.113
- composite z-score [10]: 1.63
- z-score [11]: -0.213 (inactive)
- composite z-score [12]: -0.0378
- z-score [13]: 0.874 (inactive)
- z-score [14]: 0.577 (inactive)
- z-score [15]: 0.395 (inactive)
- z-score [16]: 0.33 (inactive)
- z-score [17]: -0.271
- z-score [18]: 1.63 (inactive)
- z-score [19]: -1.2 (inactive)
- z-score [20]: 0.201

Structure (SMILES): CC(C)(C)OC(=O)CC[C@@]1(C(=O)NCc2ccccc2)N=C(c2ccc(OCCCO)cc2)O[C@@H]1c1ccccc1N=[N+]=[N-]
- composite z-score [1]: 0.717
- z-score [2]: -2.53 (inactive)
- z-score [3]: 0.014 (inactive)
- z-score [4]: 1.73 (inactive)
- z-score [5]: -0.947 (inactive)
- composite z-score [6]: 1.8
- composite z-score [7]: 0.0839
- composite z-score (Torsin-1A (Homo sapiens) [8]): -0.183
- composite z-score (Torsin-1A (Homo sapiens) [9]): 1.33
- composite z-score [10]: 0.101
- z-score [11]: 0.775 (inactive)
- composite z-score [12]: 0.347
- z-score [13]: 33.2 (active)
- z-score [14]: 30 (active)
- z-score [15]: 4.99 (inactive)
- z-score [16]: 6.74 (inactive)
- z-score [17]: 0.787
- z-score [18]: -1.8 (inactive)
- z-score [19]: 0.457 (inactive)
- z-score [20]: -1.86

Structure (SMILES): COc1ccc([Si](C)(C)[C@H]2[C@H](CCO)O[C@@]3(C(=O)N(Cc4cccc(N5C(=O)COc6ccccc65)c4)c4ccccc43)[C@@H]2C)cc1
- composite z-score [1]: -0.285
- z-score [2]: -6.25 (inactive)
- z-score [3]: -1.83 (inactive)
- z-score [4]: 2.41 (inactive)
- z-score [5]: -1.52 (inactive)
- composite z-score [6]: 0.174
- composite z-score [7]: -0.128
- composite z-score (Torsin-1A (Homo sapiens) [8]): -0.451
- composite z-score (Torsin-1A (Homo sapiens) [9]): -0.298
- composite z-score [10]: 0.419
- z-score [11]: 1.76 (inactive)
- composite z-score [12]: 0.122
- z-score [13]: 2.15 (inactive)
- z-score [14]: 3.18 (inactive)
- z-score [15]: 1.7 (inactive)
- z-score [16]: 1.77 (inactive)
- z-score [17]: 0.805
- z-score [18]: -1.26 (inactive)
- z-score [19]: 1.1 (inactive)
- z-score [20]: 1.09

Structure (SMILES): COc1ccc([Si](C)(C)[C@H]2[C@H](CCn3cc([C@H](O)c4ccccc4)nn3)O[C@@]3(C(=O)N(Cc4ccc(N5C(=O)c6cccc7cccc5c67)cc4)c4ccccc43)[C@@H]2C)cc1
- composite z-score [1]: -0.21
- z-score [2]: -2.02 (inactive)
- z-score [3]: -1.05 (inactive)
- z-score [4]: 1.02 (inactive)
- z-score [5]: -0.715 (inactive)
- composite z-score [6]: 0.618
- composite z-score [7]: -0.0791
- composite z-score (Torsin-1A (Homo sapiens) [8]): -0.734
- composite z-score (Torsin-1A (Homo sapiens) [9]): -0.35
- composite z-score [10]: 0.232
- z-score [11]: 0.0759 (inactive)
- composite z-score [12]: 0.0091
- z-score [13]: 1.97 (inactive)
- z-score [14]: 0.485 (inactive)
- z-score [15]: 0.0591 (inactive)
- z-score [16]: 0.646 (inactive)
- z-score [17]: 0.243
- z-score [18]: 0.892 (inactive)
- z-score [19]: 0.925 (inactive)
- z-score [20]: 2.01

Structure (SMILES): N#Cc1ccc(NN2C(C(O)c3ccc(F)cc3)C=CC3C(=O)N(c4ccccc4)C(=O)C32)cc1 (stereo not given)
- composite z-score [1]: 0.0035
- z-score [2]: 0.632 (inactive)
- z-score [3]: -0.377 (inactive)
- z-score [4]: 0.629 (inactive)
- z-score [5]: 0.521 (inactive)
- composite z-score [6]: 0.945
- composite z-score [7]: -0.0791
- composite z-score (Torsin-1A (Homo sapiens) [8]): 0.0271
- composite z-score (Torsin-1A (Homo sapiens) [9]): -0.0504
- composite z-score [10]: -0.304
- z-score [11]: -0.922 (inactive)
- composite z-score [12]: 1.03
- z-score [13]: 8.09 (active)
- z-score [14]: 1.4 (inactive)
- z-score [15]: 1.36 (inactive)
- z-score [16]: 1.29 (inactive)
- z-score [17]: -0.491
- z-score [18]: -1.33 (inactive)
- z-score [19]: -4.55 (inactive)
- z-score [20]: -2.9

Structure (SMILES): O=C1O[C@@H](c2ccccc2)[C@@H](c2ccccc2)N2[C@@H](c3ccccc3OCCO)[C@]3(C(=O)Nc4ccc(C#CCCO)cc43)[C@@H](C(=O)N3CCCCCCC3)[C@H]12
- composite z-score [1]: 2.37
- z-score [2]: -3.74 (inactive)
- z-score [3]: -0.163 (inactive)
- z-score [4]: 0.245 (inactive)
- z-score [5]: 0.337 (inactive)
- composite z-score [6]: 4.08
- composite z-score [7]: 2.42
- composite z-score (Torsin-1A (Homo sapiens) [8]): 3.06
- composite z-score (Torsin-1A (Homo sapiens) [9]): 2.96
- composite z-score [10]: 1.78
- z-score [11]: -0.723 (inactive)
- composite z-score [12]: 3.18
- z-score [13]: 1.01 (inactive)
- z-score [14]: 0.83 (inactive)
- z-score [15]: 0.352 (inactive)
- z-score [16]: 0.49 (inactive)
- z-score [17]: -0.544
- z-score [18]: 1.02 (inactive)
- z-score [19]: 0.486 (inactive)
- z-score [20]: 1.69

Structure (SMILES): CN(C)C(=O)[C@]1(CCS(=O)(=O)c2ccccc2)N=C(c2ccc(OCCCO)cc2)O[C@@H]1c1ccccc1N=[N+]=[N-]
- composite z-score [1]: 0.758
- z-score [2]: -2.79 (inactive)
- z-score [3]: 0.0474 (inactive)
- z-score [4]: 1.92 (inactive)
- z-score [5]: -0.977 (inactive)
- composite z-score [6]: 2.06
- composite z-score [7]: 0.246
- composite z-score (Torsin-1A (Homo sapiens) [8]): 1.42
- composite z-score (Torsin-1A (Homo sapiens) [9]): 1.78
- composite z-score [10]: 0.605
- z-score [11]: -0.0791 (inactive)
- composite z-score [12]: 0.382
- z-score [13]: 31.2 (active)
- z-score [14]: 27.2 (active)
- z-score [15]: 2.03 (inactive)
- z-score [16]: 6.58 (inactive)
- z-score [17]: 0.178
- z-score [18]: 0.502 (inactive)
- z-score [19]: 1.64 (inactive)
- z-score [20]: 1.24

Structure (SMILES): CCOC(=O)C[C@H]1[C@H](OC(=O)Cc2ccc3c(c2)OCO3)[C@@H](NC(=O)CC(C)C)c2cc(OCCCO)ccc2N1C(=O)Cc1ccc(OC)cc1
- composite z-score [1]: -0.199
- z-score [2]: -1.04 (inactive)
- z-score [3]: 0.29 (inactive)
- z-score [4]: 0.0918 (inactive)
- z-score [5]: -0.513 (inactive)
- composite z-score [6]: -0.0258
- composite z-score [7]: -0.0471
- composite z-score (Torsin-1A (Homo sapiens) [8]): 0.288
- composite z-score (Torsin-1A (Homo sapiens) [9]): -0.115
- composite z-score [10]: -0.113
- z-score [11]: 2.26 (inactive)
- composite z-score [12]: -0.145
- z-score [13]: 6.25 (inactive)
- z-score [14]: -0.537 (inactive)
- z-score [15]: -1.07 (inactive)
- z-score [16]: -1.3 (inactive)
- z-score [17]: 1.72
- z-score [18]: 0.163 (inactive)
- z-score [19]: 0.781 (inactive)
- z-score [20]: 1.15
